In all, about 1,000 compounds went through this assay and about 270 (27%) were called active. No stated cut-off is given here; in the data, active means inhibition above about 14%; inactive means the rest. The list is a sample of the results.
target: Methyl-CpG-binding domain protein 2 (Homo sapiens) (UniProt Q9UBB5); assay: inhibitors of MBD2 binding to methylated DNA, confirmation, biochemical, TR-FRET, DNA-binding domain, human (AID 720531); settings: TR-FRET MBD2-DBD binding to methylated oligonucleotide; at 4.4 µM; hits give high values
Sequence (Q9UBB5 whole entry, looked up, the tested form may be a part): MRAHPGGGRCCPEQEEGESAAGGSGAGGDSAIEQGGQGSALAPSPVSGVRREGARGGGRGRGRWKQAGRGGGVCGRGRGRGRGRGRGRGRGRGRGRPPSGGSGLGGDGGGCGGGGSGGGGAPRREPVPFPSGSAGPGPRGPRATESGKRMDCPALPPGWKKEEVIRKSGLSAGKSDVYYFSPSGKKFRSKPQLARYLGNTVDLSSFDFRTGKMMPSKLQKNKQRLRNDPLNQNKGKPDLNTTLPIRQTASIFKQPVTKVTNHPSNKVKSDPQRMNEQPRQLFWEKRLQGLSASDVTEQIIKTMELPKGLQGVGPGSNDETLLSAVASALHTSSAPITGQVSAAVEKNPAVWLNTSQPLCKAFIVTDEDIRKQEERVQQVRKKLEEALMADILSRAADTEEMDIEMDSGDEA

SMILES | inhibition
COC(=O)c1cn(C)c2ccc(S(=O)(=O)N3CC(C)CC(C)C3)cc2c1=O (stereo not given) | 6.67% (inactive)
COc1ccc2c(c1)c(=Cc1ccc(N(C)C)cc1)c1cc(-c3ccccc3)[n+](C)n12 | 73% (active)
COC(=O)c1cccc(NC(=O)c2cccc(N3C(=O)CCC3=O)c2)c1 | 1.64% (inactive)
COc1nc(N(C)C)nc(N2CC(=O)N(CCNS(=O)(=O)c3ccc(C)cc3)C2=N)n1 | 3.06% (inactive)
CN(C(=O)COC(=O)c1cc(-c2ccco2)nc2ccccc12)C1CCS(=O)(=O)C1 (stereo not given) | 32.3% (active)
CC(=O)c1ccccc1NC(=O)COC(=O)C1COc2ccccc2O1 (stereo not given) | -0.13% (inactive)
COC(=O)c1ccc2nc(-c3cccc(Br)c3)c(Cc3ccc(OC)cc3C)n2c1 | 8.39% (inactive)
Nc1ccccc1C(=O)NC1CCCCNC1=O (stereo not given) | 0.65% (inactive)
CO/N=C(/CS(=O)(=O)c1ccc(Br)cc1)c1ccc(OC)cc1 | 3.47% (inactive)
CCN(CC)CCOc1ccc2c(c1)C(=NNC(=O)c1ccccn1)c1cc(OCCN(CC)CC)ccc1-2 | 112% (active)
CC(C)Oc1ccc(C2NC(=O)NC2=O)cc1 (stereo not given) | 6.62% (inactive)
COC(=O)c1c(NC(=O)c2ccc(S(=O)(=O)N3CCOCC3)cc2)sc2c1CCN(C(C)C)C2 | 23.6% (active)
CCOc1ccc(-n2c(SCC(=O)Nc3ccc(OC)cc3)nc3sc4c(c3c2=O)CCN(C)C4)cc1 | 4.44% (inactive)
Cc1ccc(C)c(NC(=O)c2ccc(OC(=O)c3ccco3)cc2)c1 | 4.94% (inactive)
CCOc1ccc(N(CC(=O)NCCOc2ccccc2OC)S(=O)(=O)c2ccccc2)cc1 | 2.61% (inactive)
Cc1c(NS(=O)(=O)c2cc(C(=O)NCCc3ccc(F)cc3)cc(Cl)c2Cl)c(=O)n(-c2ccccc2)n1C | 3.66% (inactive)
Cc1c(C=O)n(C)n(-c2ccccc2)c1=O | 6.3% (inactive)
CNC(=O)C[C@H]1C(=O)N(c2ccc(OC)cc2)C[C@@H]1Cc1ccccc1 | 2.83% (inactive)
CCOC(=O)c1ccc(-n2c(CCC(=O)O)ccc2-c2ccccc2)cc1 | -0.54% (inactive)
COc1ccccc1C(=O)NNC(=O)CCN1C(=O)/C(=C\c2ccccc2)SC1=S | 1.72% (inactive)
Cc1ccc(C(=O)Nc2ccc3c(c2)OCO3)cc1S(=O)(=O)N1CCCCC1 | 5.06% (inactive)
O=c1ccc2c(-c3ccccc3S(=O)(=O)O)c3ccc(O)c(O)c3oc-2c1O | 94.4% (active)
COc1ccc2[nH]c3c(C)c4cc[n+](C)cc4c(C)c3c2c1 | 109% (active)
Cc1cc(C)c2nc3nc(C)cc(C)c3c(N)c2c1 | 45.1% (active)
CN(C)CCNC(=O)c1ccc(Cl)c2cc3ccccc3nc12 | 68.7% (active)
COc1ccc(CNC(=O)c2c[nH]c3c(OC)cc(OC)cc3c2=O)cc1 | 3.79% (inactive)
O=C(CC1CCCCC1)Nc1c2c(nn1-c1ccc(F)cc1)CS(=O)(=O)C2 | 1.28% (inactive)
COc1ccc(OCc2cc(C(=O)NCC3(C)COC3)no2)c(Cl)c1 | -0.36% (inactive)

SMILES | inhibition
COC(=O)[C@]12C[C@H](CC(=O)NCCC(C)C)C(=O)N(CCc3ccc(OC)c(OC)c3)C1=C[C@H](C(C)(C)C)O[C@@H]2C | 2.11% (inactive)
Cc1ccc(-c2ccnc3nc(Sc4ncc(C(F)(F)F)cc4Cl)nn23)cc1 | 3.6% (inactive)
O=C(c1n[nH]c2c1CCC2)N1CCCC(Nc2cccc(F)c2)C1 (stereo not given) | 3.32% (inactive)
C=CC1=C(C(=O)O)N2C(=O)[C@@H](NC(=O)/C(=N\OCC(=O)O)c3csc(N)n3)[C@H]2SC1 | 104% (active)
COC(=O)c1ccc2nc(C3CCCCC3)c(Cc3cccc(F)c3)n2c1 | 4.72% (inactive)
Cc1cccc(CN2CCN(C3CN(Cc4cn(Cc5cc(C)cc(C)c5)nn4)S(=O)(=O)C3)CC2)c1 (stereo not given) | 1.92% (inactive)
C=CCN(C(=O)[C@@H](CCCC)[C@@H](O)c1ccc(Cl)cc1)c1ccccc1 | 3.23% (inactive)
C=C1c2c(Cl)ccc(O)c2C(O)=C2C(=O)[C@]3(O)C(O)=C(C(N)=O)C(=O)[C@@H](N(C)C)[C@@H]3[C@@H](O)C12 (stereo not given in full) | 7.25% (inactive)
C=CCn1c(=S)[nH]c2scc(-c3ccco3)c2c1=O | 27.2% (active)
CCOC(=O)CCP(=O)(O)C(O)(c1ccccc1)c1ccccc1 | 5.44% (inactive)
CCOc1ccc(S(=O)(=O)N2CCC(c3ccccc3)CC2)cc1C(=O)O | 0.33% (inactive)
Cc1cccc(NC(=O)C[C@H]2CC[C@H]3[C@@H](COc4ccc(NC(=O)Nc5ccccc5)cc4C(=O)N3C)O2)c1 | 8.99% (inactive)
C=CCN1C(=O)c2ccc(C(=O)N3CCC(C(=O)OCC)CC3)cc2C1=O | 4.08% (inactive)
COc1ccc(-n2cc(-c3ccccc3)c3c(=S)nc[nH]c32)cc1 | 3.57% (inactive)
CCOc1cc(N2CCOCC2)c(OCC)cc1NC(=O)c1cc(C)nc2ccccc12 | 2.46% (inactive)
CCOc1cc(-c2noc(CCCC(=O)NC3CCCCC3)n2)ccc1OC | 7.12% (inactive)
c1ccc2cc3c(NCCN4CCOCC4)ccnc3cc2c1 | 25% (active)
Brc1ccc(-c2n(-c3ccccn3)c3ccccc3[n+]2-c2ccccn2)cc1 | 76.4% (active)
Cc1ccc(Cc2cnc(N)s2)o1 | 2.75% (inactive)
COC(=O)c1ccc(CSc2nncn2N)cc1 | 1.91% (inactive)
CCOC(=O)C1C(=O)OC2(CCCC2)C1C(=O)OCC (stereo not given) | 1.9% (inactive)
COc1ccc(COC[C@H](CC(C)C)N2CCN(C(=O)c3cccc(C(F)(F)F)c3)CCC2=O)cc1 | 5.45% (inactive)
CC(C)c1nc(CNC(=O)CC2C(=O)NCCN2Cc2cccc(F)c2F)cs1 (stereo not given) | 1.21% (inactive)
CN(C)[C@@H]1C(=O)C(C(N)=O)=C(O)[C@@]2(O)C(=O)C3=C(O)c4c(O)ccc(Cl)c4[C@@H](O)[C@H]3C[C@@H]12 | 0.76% (inactive)
CCOC(=O)c1sc(NC(=O)CCN2CCOCC2)c(C(=O)OCC)c1C | 1.01% (inactive)
Cc1ccccc1NC(=O)CN1C(=O)N/C(=C\c2cccn2-c2cccc(C(=O)O)c2)C1=O | 21.2% (active)
CCOc1ccc(NC(=O)c2cc(C)nc3ccccc23)cc1 | 1.13% (inactive)
